Assay outcomes as filed in PubChem BioAssay.
ATXN viability: cell viability loss in ATXN counter-screen. S2 cells (HEK-293 line with an ATXN2-luciferase reporter) viability, CellTiter-Fluor protease fluorescence, 24 h. Potency, µM (titrated, usually from 56.7 µM), usual class: cytotoxic. 400,000 tested, 0.49% active. AID 651635; also: nearly all actives have a fitted effect of over 40% in size
HepG2 tox: HepG2 cytotoxicity, counter-screen for TGF-b inhibitors; HepG2 CAGA-GFP viability, ATP luminescence, 18 h; AID 588856; Potency, µM (highest dose often 46.1 µM), for inactives: top-dose activity change, negative = cytotoxicity, hits mostly cytotoxic; 410,000 tested, 0.76% active
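HepG2 CAGA-GFP cells (1000/well, DMEM with 1% FBS) received compound, then TGF-beta at 500 pg/mL final, and were incubated 18 hours at 37 degrees C. Viability was read by CellTiter-Glo luminescence. Media-only wells were set as complete cell-killing and DMSO as no toxicity.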
TGFb SMAD3 inh: TGF-b pathway inhibition; HepG2 CAGA-GFP TGF-b/SMAD3 reporter, GFP fluorescence, 18 h; TGF-beta stimulated, 500 pg/mL final; Potency, µM (highest dose often 46.1 µM), for inactives: top-dose activity, negative = inhibition, most hits filed as inhibitors; 410,000 tested, 1.2% active; AID 588855; also: % is scaled to controls: 0 for no effect and ±100 for the full control effect; nearly all actives have a fitted effect of over 65% in size
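Cell-based qHTS in HEPG2 carrying a CAGA-GFP Smad reporter; compounds added before 500 pg/mL final TGF-beta, 18 h incubation at 37 degrees C, GFP fluorescence quantified per cell by imaging cytometry.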
ATXN2 expr inh: ATXN2 expression inhibition; HEK-293 ATXN2-luciferase reporter, luminescence, 24 h; AID 1745845; 360,000 tested, 0.72% active; Potency, µM (highest dose often 57 µM), without a hit: at the highest dose activity change, negative = inhibition, hits mostly inhibitors; also: % is scaled to controls: 0 for no effect and ±100 for the full control effect; nearly all actives have a fitted effect of over 55% in size
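qHTS (up to 57 uM final) was run with 24 h compound exposure of reporter cells at 37 °C. Each well was multiplexed: SteadyGlo luminescence measured ATXN2-luciferase expression after a fluorogenic Gly-Phe-AFC viability readout (25 uM final).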
KB-V1 cytotox: kills drug-selected multidrug resistant KB-V1 cells; KB-V1 MDR cells viability, CellTiter-Glo, 72 h; Potency, µM (series often up to 46.1 µM), actives largely listed as cytotoxic; 400,000 tested, 3.4% active; AID 1347076; also: % is scaled to controls: 0 for no effect and ±100 for the full control effect; nearly all actives have a fitted effect of over 60% in size
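Cytotoxicity via CellTiter-Glo luminescence after 72 h compound exposure at 37 degrees C. Cells: drug-selected KB-V1 line, DMEM phenol-red free plus 10% FBS. Compounds tested at multiple concentrations; normalized data fitted to concentration-effect curves.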
KB-3-1 tox: kills parental KB-3-1 adenocarcinoma cells; KB-3-1 viability, CellTiter-Glo ATP luminescence, 72 h; Potency, µM (highest dose often 46.1 µM), hits mostly cytotoxic; 400,000 tested, 1.4% active; also: % is scaled to controls: 0 for no effect and ±100 for the full control effect; nearly all actives have a fitted effect of over 60% in size
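Parental KB-3-1 viability, qHTS format: 72 h compound exposure, 37 °C; CellTiter-Glo; media-only wells and DMSO plates as controls; concentration-effect fits on corrected data.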
* marks the source's active call; other numbers are inactive results; i = inactive; ? = inconclusive; nt = no result given; ! = not active in a repeat. Hits are enriched below; roughly 5.9% of the tested compounds scored in any of these assays. Calls follow the shape of the dose curve; as a rule, active = well fitted curve in the direction sought with a large enough effect; inconclusive = small, poorly fitted or top-dose-only effect, or another doubt; inactive = no such curve, though single readings can be large; an effect the other way counts as inactive or inconclusive. Potency is read from the fitted curve at half-maximal effect.

SMILES	ATXN viability	HepG2 tox	TGFb SMAD3 inh	ATXN2 expr inh	KB-V1 cytotox	KB-3-1 tox
Cc1cccc(CN2CCC(C(=O)Nc3ccc(Oc4cccnc4)cc3)CC2)c1	i	11µM*	?	-4%	nt	nt
Cc1cc(-c2cccnc2)c(C#N)c(SCC#N)n1	i	-2%	-10%	7%	i	i
Cc1ccccc1OCCc1c(C)[nH]c(=S)[nH]c1=O	i	0%	-15%	-24%	1.8µM*	1.5µM*
Cc1cnc(-n2ncc(C(=O)NCc3ccncc3)c2C(C)C)nc1-c1ccc(F)cc1	i	nt	nt	nt	nt	nt
Cn1c(=NC(=O)CN2C(=O)C3CC=CCC3C2=O)sc2ccccc21 (stereo not given)	?	4%	-10%	13%	5.2µM*!	i
CCc1c(C)nc2cc(-c3ccc(OC)c(OC)c3)nn2c1N1CCCC1	?	-93%	22µM*	?	?	i
CCOCCCNC(=O)CN1C(=O)/C(=C\c2ccc(C)cc2)Sc2ccccc21	i	4%	11%	-2%	4.6µM*	i
CC[C@]12c3[nH]c4ccc(OC)cc4c3CCN1C(=O)C(CC(=O)NCC13CC4CC(CC(C4)C1)C3)C[C@@H]2C(=O)N1CCN(C(=O)C2CC2)CC1 (stereo not given in full)	?	3%	?	?	i	i
COc1ccc(CCNC(=O)COc2ccc(S(=O)(=O)NC3CCCCC3)cc2Cl)cc1	nt	-38%	14µM*	?	15µM*	i
CCCN1CCN(c2ncnc3sc(C(=O)Nc4c(C)cc(C)cc4C)c(C)c23)CC1	i	-13%	?	5%	?	21µM*
CC(C)C[C@H]1CN([C@@H](Cc2ccc(O)cc2)CN2CCC[C@@H]2CN2C(=S)NC[C@@H]2Cc2ccccc2)C(=S)N1CCc1ccccc1	?	-5%	?	?	?	i
Cc1ccccc1Cn1cnc2c(NS(C)(=O)=O)c(C)c(C)cc21	i	-17%	-6%	-8%	16µM*	?
CC(C)c1c(C(=O)NCCN2CCOCC2)cnn1-c1nccc(-c2ccco2)n1	i	nt	nt	nt	nt	nt
CCCCNC(=O)CSc1nc2ccc(N3CCOCC3)cc2c(=O)n1CCc1ccccc1	i	9%	10%	-5%	0.58µM*	i
CC1CCCCN1S(=O)(=O)c1ccc(C(=O)N(CCCN(C)C)c2nc3ccc(Br)cc3s2)cc1 (stereo not given)	nt	-96%	?	?	23µM*	?
CN=C1SC(CC(=O)Nc2ccccc2F)C(=O)N1C (stereo not given)	i	0%	-4%	1%	i	i
COc1cccc(-n2nnc3c(=O)n(CC(=O)N4CCC(C)CC4)cnc32)c1	i	-22%	1%	-12%	i	i
Cc1ccccc1S(=O)(=O)Nc1nc2ccccc2nc1Cl	i	1%	26%	5%	i	i
CC(=O)c1sc2c(c1OC(=O)c1ccc(Cl)cc1Cl)c(=O)n(-c1ccccc1)c(=S)n2-c1ccccc1	?	-35%	?	nt	?	?
COCCOC(=O)c1[nH]c2c(c1C)C(=O)CC(c1ccco1)C2 (stereo not given)	?	-15%	?	10%	1.2µM*	1.2µM*
CCC(=O)OCc1cnc(C)c2oc(=O)c(C(=O)Nc3ccccc3C(F)(F)F)cc12	nt	-21%	225%	nt	i	i
O=C(COC(=O)c1ccccc1C(=O)c1ccc(Cl)c([N+](=O)[O-])c1)NC1CC1	28µM*	16µM*	?	?	i	8.2µM*
COc1cccc(N2CC(NC(=O)/C=C\c3ccc4c(c3)OCO4)CC2=O)c1 (stereo not given)	nt	-19%	-1%	nt	nt	nt
COc1ccc(C)cc1NC(=O)Nc1cccc(-c2noc(C)n2)c1	i	-29%	-14%	-29%	?	i
Nc1ccccc1O	i	16µM*	?	-3%	i	i
SMILES	ATXN viability	HepG2 tox	TGFb SMAD3 inh	ATXN2 expr inh	KB-V1 cytotox	KB-3-1 tox
Cc1ccc(-c2cc(C(=O)N3N=C(C(F)F)CC3(O)C(F)F)c3ccccc3n2)cc1C (stereo not given)	18µM*	20µM*	?	?	?	i
COc1cccc(NC(=O)Cn2c(=O)n(-c3ccc(Cl)cc3)c(=O)c3sc4ccccc4c32)c1	nt	-24%	0%	nt	nt	nt
O=C(COCc1cc(-c2cccs2)on1)NCc1ccccc1Cl	nt	-24%	-19%	nt	i	i
CC1CN(S(=O)(=O)c2cccc(C(=O)OCCOc3ccccc3)c2)CC(C)O1 (stereo not given)	i	-5%	-3%	-4%	12µM*	i
CN(C)c1ccc(/C=C/c2ncnc3ccccc23)cc1	nt	-27%	249%	nt	i	i
CCCCN(CC)CCNC(=O)c1cc2c(=O)oc3ccc(C)cc3c2s1	i	-4%	-3%	1%	i	i
C=CCN=C1NN=C(c2cc(C)n(CCOC)c2C)CS1	i	-5%	-4%	-23%	i	i
O=C(NNC(=S)Nc1cccc(C(F)(F)F)c1)c1ccccc1Cl	i	-84%	14µM*	?	?	?
COc1cc2c(cc1OC)C(C)N(C(=O)Nc1ccccc1)CC2 (stereo not given)	i	12%	5%	-12%	?	6.5µM*
O=C(NCc1ccccc1)C1=C[C@@H](c2csc3ccccc23)C[C@@H](OCc2ccc(CO)cc2)O1	?	-30%	?	?	21µM*	21µM*
Cc1ccccc1Oc1cc(-n2ncc(Cl)c(Cl)c2=O)ncn1	7.9µM*	7.1µM*	4µM*	7.9µM*	i	15µM*
CCCCC[n+]1ccn(C2=C([O-])c3ccccc3C(=O)/C2=N\S(=O)(=O)c2ccc(Cl)cc2)c1	i	3.5µM*	3.2µM*	-24%	?	?
COC(=O)c1cccc(NC(=O)/C=C/c2ccc3c(c2)OCO3)c1	i	-24%	-3%	?	?	5.8µM*
CC(C)c1ccc(N2C(=O)CC(Sc3ncn[nH]3)C2=O)cc1 (stereo not given)	i	-22%	?	-13%	i	i
COC(=O)c1ccc(CNC(=O)c2ccc(S(=O)(=O)N(C)c3ccccc3OC)cc2)cc1	i	-16%	?	-10%	i	i
COc1ccc(-c2cc(C(F)(F)F)n3nc(C(=O)N4CCCCC4)cc3n2)cc1OC	i	-3%	-8%	0%	10µM*	?
CC(C)c1ccc(NC(=O)Nc2nc(C(N)c3ccccc3)cs2)cc1 (stereo not given)	nt	11µM*	11µM*	?	?	?
CCOc1ccc(-n2nc3ccc(NC(=O)Cc4ccccc4)cc3n2)cc1	14µM*	-93%	?	?	?	i
